# Target: T1, ERF (Homo sapiens, UniProt P50548 1-548)
# T1 sequence: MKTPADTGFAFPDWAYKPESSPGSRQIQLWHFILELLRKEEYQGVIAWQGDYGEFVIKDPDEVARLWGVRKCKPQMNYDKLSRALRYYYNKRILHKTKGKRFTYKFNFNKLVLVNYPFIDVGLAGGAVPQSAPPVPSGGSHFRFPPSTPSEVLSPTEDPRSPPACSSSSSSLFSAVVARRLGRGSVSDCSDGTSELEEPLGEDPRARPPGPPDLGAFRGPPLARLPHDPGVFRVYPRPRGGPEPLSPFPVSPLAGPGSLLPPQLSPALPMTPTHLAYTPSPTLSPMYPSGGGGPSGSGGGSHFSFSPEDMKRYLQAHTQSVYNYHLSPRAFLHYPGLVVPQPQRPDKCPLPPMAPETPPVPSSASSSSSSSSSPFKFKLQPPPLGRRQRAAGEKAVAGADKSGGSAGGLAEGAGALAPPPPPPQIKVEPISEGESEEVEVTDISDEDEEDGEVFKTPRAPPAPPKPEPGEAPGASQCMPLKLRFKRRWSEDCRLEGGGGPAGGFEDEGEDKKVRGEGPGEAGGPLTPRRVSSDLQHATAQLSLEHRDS
# Test: DAPPL (digital affinity profiling via proximity ligation, sequencing); 10 mM Tris-HCl pH 7.5, 50 mM NaCl, 1 mM DTT, 4% glycerol, room temperature, 30 min; GST-TFs on glutathione beads, 16-mer random dsDNA library, 0.1% formaldehyde crosslink after washing; high values mean tight binding
# Conditions: protein: recombinant; tags: N-terminal GST; dsDNA, one strand shown
# Outline: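 Human transcription factors fused to GST were expressed in yeast, captured on glutathione beads, given DNA barcodes and pooled with a GST-only negative control. Pools were incubated with 200 nmole of a 16-mer random double-stranded DNA library in Tris/NaCl/DTT/glycerol buffer at room temperature for 30 min. They were then washed, crosslinked with 0.1% formaldehyde, proximity-ligated (BsaI/T4 ligase, 1 h, 37 °C), PCR-amplified and sequenced on an Illumina NextSeq500. Binding signal is each 6-mer's read frequency for a factor divided by its frequency for the GST control.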
row,Sequence,binding signal
1,TCTTTT,"1.46 fold enrichment (6-mer frequency, TF over GST control)"
2,ACGAAC,"1.05 fold enrichment (6-mer frequency, TF over GST control)"
3,CTGATC,"1.52 fold enrichment (6-mer frequency, TF over GST control)"
4,CGATAA,"1.11 fold enrichment (6-mer frequency, TF over GST control)"
5,GTTCCA,"1 fold enrichment (6-mer frequency, TF over GST control)"
6,TCTGAC,"1.21 fold enrichment (6-mer frequency, TF over GST control)"
7,AAGCTC,"1.2 fold enrichment (6-mer frequency, TF over GST control)"
8,GTTATG,"1.05 fold enrichment (6-mer frequency, TF over GST control)"
9,TTTTTT,"1.18 fold enrichment (6-mer frequency, TF over GST control)"
10,TTGAGC,"1.04 fold enrichment (6-mer frequency, TF over GST control)"
11,CACCTT,"1.33 fold enrichment (6-mer frequency, TF over GST control)"
12,CCTACA,"1.23 fold enrichment (6-mer frequency, TF over GST control)"
13,GAACTT,"1.56 fold enrichment (6-mer frequency, TF over GST control)"
14,CACACT,"1.22 fold enrichment (6-mer frequency, TF over GST control)"
15,TCCCTT,"1.57 fold enrichment (6-mer frequency, TF over GST control)"
16,AGTTCC,"1.73 fold enrichment (6-mer frequency, TF over GST control)"
17,TCCCCG,"1.21 fold enrichment (6-mer frequency, TF over GST control)"
18,TCTCGC,"1.75 fold enrichment (6-mer frequency, TF over GST control)"
19,TAATGA,"1.26 fold enrichment (6-mer frequency, TF over GST control)"
20,CCCACA,"1.12 fold enrichment (6-mer frequency, TF over GST control)"

row,Sequence,binding signal
1,TTAATC,"1.19 fold enrichment (6-mer frequency, TF over GST control)"
2,TGCTTG,"1.14 fold enrichment (6-mer frequency, TF over GST control)"
3,GTTACA,"1.24 fold enrichment (6-mer frequency, TF over GST control)"
4,AGTTTC,"1.22 fold enrichment (6-mer frequency, TF over GST control)"
5,CTCATA,"1.35 fold enrichment (6-mer frequency, TF over GST control)"
6,GTTTTG,"1.25 fold enrichment (6-mer frequency, TF over GST control)"
7,CCCGGA,"2.32 fold enrichment (6-mer frequency, TF over GST control)"
8,CCTCCG,"1.41 fold enrichment (6-mer frequency, TF over GST control)"
9,TCTGTT,"1.43 fold enrichment (6-mer frequency, TF over GST control)"
10,ATACGG,"1.28 fold enrichment (6-mer frequency, TF over GST control)"
11,TAACTC,"1.29 fold enrichment (6-mer frequency, TF over GST control)"
12,AATGGG,"1.16 fold enrichment (6-mer frequency, TF over GST control)"
13,GCCGAC,"1.2 fold enrichment (6-mer frequency, TF over GST control)"
14,TTTGTG,"1.23 fold enrichment (6-mer frequency, TF over GST control)"
15,ATGATT,"1.18 fold enrichment (6-mer frequency, TF over GST control)"
16,CTACCC,"1.29 fold enrichment (6-mer frequency, TF over GST control)"
17,AGGAAG,"1.2 fold enrichment (6-mer frequency, TF over GST control)"
18,CACCGA,"1.05 fold enrichment (6-mer frequency, TF over GST control)"
19,AAAAGG,"1.08 fold enrichment (6-mer frequency, TF over GST control)"
20,TCCCAA,"1.34 fold enrichment (6-mer frequency, TF over GST control)"

# From paper PMC7862700, “An all-to-all approach to the identification of sequence-specific readers for epigenetic DNA modifications on cytosine”
